The source of these data is publication PMC7862700, “An all-to-all approach to the identification of sequence-specific readers for epigenetic DNA modifications on cytosine”.

Experiment in all cases: DAPPL (digital affinity profiling via proximity ligation, sequencing); 10 mM Tris-HCl pH 7.5, 50 mM NaCl, 1 mM DTT, 4% glycerol, room temperature, 30 min; GST-TFs on glutathione beads, 16-mer random dsDNA library, 0.1% formaldehyde crosslink after washing; high values mean tight binding
One test concerns the target T1, FEV (Homo sapiens, UniProt Q99581 1-238).
T1 sequence: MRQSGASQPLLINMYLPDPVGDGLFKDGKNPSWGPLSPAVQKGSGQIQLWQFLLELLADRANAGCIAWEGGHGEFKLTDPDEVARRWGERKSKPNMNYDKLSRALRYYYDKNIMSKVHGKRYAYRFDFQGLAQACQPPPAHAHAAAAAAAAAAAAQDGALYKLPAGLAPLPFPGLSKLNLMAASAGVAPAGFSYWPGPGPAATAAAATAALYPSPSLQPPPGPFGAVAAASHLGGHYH
As to conditions: protein: recombinant; tags: N-terminal GST; dsDNA, one strand shown. The method, boiled down:
(§1)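 Binding signal is given per hexamer as its read frequency for a factor divided by its frequency in the tag-only sample. GST-fused human transcription factors were expressed in yeast, captured on glutathione beads, barcoded with DNA and pooled with that sample, then incubated with 200 nmole of a 16-mer random double-stranded DNA library in Tris/NaCl/DTT/glycerol buffer for 30 min at room temperature. The pools were then washed, crosslinked, proximity-ligated, amplified by PCR and sequenced on an Illumina NextSeq500.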

The target of another test is ETV5 (Homo sapiens, UniProt P41161 1-510). As to conditions: protein: recombinant; tags: N-terminal GST; dsDNA, one strand shown. Summed up: as §1
The next test deals with HSF1 (Homo sapiens, UniProt Q00613 1-529). As to conditions: protein: recombinant; tags: N-terminal GST; chain copies: 3; dsDNA, one strand shown. The method, boiled down:
as §1

Another test has as its target T2, SPIC (Homo sapiens, UniProt Q8N5J4 1-248).
T2 sequence: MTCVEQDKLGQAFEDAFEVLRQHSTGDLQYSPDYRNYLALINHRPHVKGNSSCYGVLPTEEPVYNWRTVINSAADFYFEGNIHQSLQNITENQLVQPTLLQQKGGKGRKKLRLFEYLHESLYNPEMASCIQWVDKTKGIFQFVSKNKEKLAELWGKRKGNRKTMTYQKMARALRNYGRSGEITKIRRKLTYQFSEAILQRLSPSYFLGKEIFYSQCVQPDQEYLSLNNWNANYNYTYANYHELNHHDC
As to conditions: protein: recombinant; tags: N-terminal GST; dsDNA, one strand shown. The method, boiled down:
as §1

Another test has as its target ELF4 (Homo sapiens, UniProt Q99607 1-663). As to conditions: protein: recombinant; tags: N-terminal GST; dsDNA, one strand shown. The method, boiled down: as §1
The next test addresses T3, ELK4 (Homo sapiens, UniProt P28324-2 1-405).
T3 sequence: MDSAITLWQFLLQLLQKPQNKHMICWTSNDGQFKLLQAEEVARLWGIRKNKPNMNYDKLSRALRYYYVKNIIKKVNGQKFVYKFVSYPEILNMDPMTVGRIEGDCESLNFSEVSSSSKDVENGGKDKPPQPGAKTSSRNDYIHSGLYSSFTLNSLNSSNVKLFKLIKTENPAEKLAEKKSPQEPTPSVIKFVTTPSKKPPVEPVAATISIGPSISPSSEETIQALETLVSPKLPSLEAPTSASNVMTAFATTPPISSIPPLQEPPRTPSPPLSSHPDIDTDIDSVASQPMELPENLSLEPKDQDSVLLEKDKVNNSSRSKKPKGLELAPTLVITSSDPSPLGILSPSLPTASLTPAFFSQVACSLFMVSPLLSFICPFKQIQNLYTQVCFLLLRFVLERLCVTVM
As to conditions: protein: recombinant; tags: N-terminal GST; dsDNA, one strand shown. The method, boiled down:
as §1

The target of the next test is T4, ETV2 (Homo sapiens, UniProt O00321 1-342).
T4 sequence: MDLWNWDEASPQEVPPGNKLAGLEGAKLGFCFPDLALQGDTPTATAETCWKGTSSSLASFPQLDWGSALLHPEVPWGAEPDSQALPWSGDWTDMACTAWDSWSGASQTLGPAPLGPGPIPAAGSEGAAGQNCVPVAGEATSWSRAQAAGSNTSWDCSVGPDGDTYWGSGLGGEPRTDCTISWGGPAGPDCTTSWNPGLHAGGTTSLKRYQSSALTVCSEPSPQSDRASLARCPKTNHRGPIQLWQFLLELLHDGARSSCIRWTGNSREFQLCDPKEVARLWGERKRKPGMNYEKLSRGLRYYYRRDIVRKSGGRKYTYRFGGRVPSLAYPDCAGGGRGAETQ
As to conditions: protein: recombinant; tags: N-terminal GST; dsDNA, one strand shown. The method, boiled down:
as §1

The target in the next test is T5, ELF3 (Homo sapiens, UniProt P78545 1-371).
T5 sequence: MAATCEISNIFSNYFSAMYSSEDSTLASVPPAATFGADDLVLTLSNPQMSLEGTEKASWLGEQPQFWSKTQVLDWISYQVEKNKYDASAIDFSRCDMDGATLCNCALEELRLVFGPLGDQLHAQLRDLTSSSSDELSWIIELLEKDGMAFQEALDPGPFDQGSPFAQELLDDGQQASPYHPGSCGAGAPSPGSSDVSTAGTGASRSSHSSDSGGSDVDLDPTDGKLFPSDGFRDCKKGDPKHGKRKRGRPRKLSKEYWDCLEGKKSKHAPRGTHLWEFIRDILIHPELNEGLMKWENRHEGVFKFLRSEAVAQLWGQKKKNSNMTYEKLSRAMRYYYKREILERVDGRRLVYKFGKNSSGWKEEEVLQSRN
As to conditions: protein: recombinant; tags: N-terminal GST; dsDNA, one strand shown. Summed up: as §1

The target of a further test is CRX (Homo sapiens, UniProt O43186 1-299). As to conditions: protein: recombinant; tags: N-terminal GST; dsDNA, one strand shown. Summed up:
as §1

The target in the next test is ETV1 (Homo sapiens, UniProt P50549 1-477). As to conditions: protein: recombinant; tags: N-terminal GST; dsDNA, one strand shown. The method, boiled down:
as §1

Another test has as its target T6, ERF (Homo sapiens, UniProt P50548 1-548).
T6 sequence: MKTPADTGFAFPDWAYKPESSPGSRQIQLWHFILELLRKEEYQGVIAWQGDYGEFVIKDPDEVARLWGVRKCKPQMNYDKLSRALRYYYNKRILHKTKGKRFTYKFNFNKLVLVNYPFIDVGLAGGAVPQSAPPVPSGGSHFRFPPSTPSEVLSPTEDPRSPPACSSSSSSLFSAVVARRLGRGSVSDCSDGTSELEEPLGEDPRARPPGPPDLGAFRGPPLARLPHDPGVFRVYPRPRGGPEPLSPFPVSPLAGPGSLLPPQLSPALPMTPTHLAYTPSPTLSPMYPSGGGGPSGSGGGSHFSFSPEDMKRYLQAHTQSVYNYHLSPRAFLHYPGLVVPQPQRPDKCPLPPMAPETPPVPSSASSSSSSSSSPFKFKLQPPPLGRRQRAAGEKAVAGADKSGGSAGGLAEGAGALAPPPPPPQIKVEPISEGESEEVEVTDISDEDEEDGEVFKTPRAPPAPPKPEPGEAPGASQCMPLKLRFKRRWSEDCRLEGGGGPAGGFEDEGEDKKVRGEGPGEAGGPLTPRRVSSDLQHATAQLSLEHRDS
As to conditions: protein: recombinant; tags: N-terminal GST; dsDNA, one strand shown. The method, boiled down:
as §1

The next test has as its target T7, ETV3L (Homo sapiens, UniProt Q6ZN32 1-361).
T7 sequence: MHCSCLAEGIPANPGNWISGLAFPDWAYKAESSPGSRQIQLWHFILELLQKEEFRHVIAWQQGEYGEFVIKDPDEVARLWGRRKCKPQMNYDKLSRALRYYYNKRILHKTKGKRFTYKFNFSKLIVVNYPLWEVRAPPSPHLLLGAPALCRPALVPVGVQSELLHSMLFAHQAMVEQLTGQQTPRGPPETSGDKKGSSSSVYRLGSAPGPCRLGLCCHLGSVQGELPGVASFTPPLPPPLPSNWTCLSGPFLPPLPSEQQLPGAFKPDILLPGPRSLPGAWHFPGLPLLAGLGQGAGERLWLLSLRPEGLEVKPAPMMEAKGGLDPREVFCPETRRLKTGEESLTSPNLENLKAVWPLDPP
As to conditions: protein: recombinant; tags: N-terminal GST; dsDNA, one strand shown. Summed up:
as §1

A further test addresses T8, ETS2 (Homo sapiens, UniProt P15036 1-469).
T8 sequence: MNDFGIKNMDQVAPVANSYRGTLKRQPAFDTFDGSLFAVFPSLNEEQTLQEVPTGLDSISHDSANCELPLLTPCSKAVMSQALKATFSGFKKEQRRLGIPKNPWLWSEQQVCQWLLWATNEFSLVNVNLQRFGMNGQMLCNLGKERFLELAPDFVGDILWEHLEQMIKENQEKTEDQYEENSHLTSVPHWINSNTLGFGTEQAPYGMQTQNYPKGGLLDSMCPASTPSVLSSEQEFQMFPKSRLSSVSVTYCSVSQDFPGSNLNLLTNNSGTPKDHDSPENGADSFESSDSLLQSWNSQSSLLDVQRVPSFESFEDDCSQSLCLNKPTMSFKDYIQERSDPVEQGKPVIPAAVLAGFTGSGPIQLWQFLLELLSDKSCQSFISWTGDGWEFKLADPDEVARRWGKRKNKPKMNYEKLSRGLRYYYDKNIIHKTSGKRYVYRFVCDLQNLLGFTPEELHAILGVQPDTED
As to conditions: protein: recombinant; tags: N-terminal GST; dsDNA, one strand shown. The method, boiled down:
as §1

For the next test, the target named is T9, SPDEF (Homo sapiens, UniProt O95238 1-335).
T9 sequence: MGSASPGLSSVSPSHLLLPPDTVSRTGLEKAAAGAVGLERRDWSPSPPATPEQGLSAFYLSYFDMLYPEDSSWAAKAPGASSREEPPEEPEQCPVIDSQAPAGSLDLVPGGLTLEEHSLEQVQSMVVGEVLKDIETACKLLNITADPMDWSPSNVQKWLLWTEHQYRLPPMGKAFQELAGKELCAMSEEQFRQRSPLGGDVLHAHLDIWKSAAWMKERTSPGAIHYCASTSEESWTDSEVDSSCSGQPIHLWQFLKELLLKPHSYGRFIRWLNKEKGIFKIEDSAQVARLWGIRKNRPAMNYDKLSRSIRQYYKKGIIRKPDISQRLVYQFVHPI
As to conditions: protein: recombinant; tags: N-terminal GST; dsDNA, one strand shown. The method, boiled down:
as §1

The target of a further test is T10, ETV7 (Homo sapiens, UniProt Q9Y603 1-341).
T10 sequence: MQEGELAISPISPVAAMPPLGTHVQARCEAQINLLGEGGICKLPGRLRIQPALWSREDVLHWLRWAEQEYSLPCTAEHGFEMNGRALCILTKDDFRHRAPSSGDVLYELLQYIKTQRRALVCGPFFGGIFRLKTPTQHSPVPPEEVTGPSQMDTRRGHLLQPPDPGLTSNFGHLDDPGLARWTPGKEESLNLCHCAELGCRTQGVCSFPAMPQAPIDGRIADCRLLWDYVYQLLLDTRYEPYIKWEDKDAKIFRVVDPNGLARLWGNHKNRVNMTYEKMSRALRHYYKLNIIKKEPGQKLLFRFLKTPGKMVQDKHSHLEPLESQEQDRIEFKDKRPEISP
As to conditions: protein: recombinant; tags: N-terminal GST; dsDNA, one strand shown. Summed up: as §1

The next test deals with T11, ELF5 (Homo sapiens, UniProt Q9UKW6-2 1-255).
T11 sequence: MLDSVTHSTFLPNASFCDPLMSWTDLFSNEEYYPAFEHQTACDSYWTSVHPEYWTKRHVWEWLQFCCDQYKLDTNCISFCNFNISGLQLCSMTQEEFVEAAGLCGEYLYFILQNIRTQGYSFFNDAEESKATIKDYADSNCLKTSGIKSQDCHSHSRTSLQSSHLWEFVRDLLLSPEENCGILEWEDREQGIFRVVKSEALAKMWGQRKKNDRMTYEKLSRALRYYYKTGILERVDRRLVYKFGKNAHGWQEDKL
As to conditions: protein: recombinant; tags: N-terminal GST; dsDNA, one strand shown. The method, boiled down: as §1

The next test addresses T12, ETV3 (Homo sapiens, UniProt P41162-2 1-143).
T12 sequence: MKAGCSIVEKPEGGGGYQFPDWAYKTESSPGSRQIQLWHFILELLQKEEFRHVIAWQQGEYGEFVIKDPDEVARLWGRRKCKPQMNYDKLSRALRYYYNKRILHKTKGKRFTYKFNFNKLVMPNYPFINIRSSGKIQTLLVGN
As to conditions: protein: recombinant; tags: N-terminal GST; dsDNA, one strand shown. Summed up:
as §1

The next test concerns the target ETV6 (Homo sapiens, UniProt P41212 1-452). As to conditions: protein: recombinant; tags: N-terminal GST; dsDNA, one strand shown. Summed up: as §1

Chain of ETV5 (P41161 whole entry): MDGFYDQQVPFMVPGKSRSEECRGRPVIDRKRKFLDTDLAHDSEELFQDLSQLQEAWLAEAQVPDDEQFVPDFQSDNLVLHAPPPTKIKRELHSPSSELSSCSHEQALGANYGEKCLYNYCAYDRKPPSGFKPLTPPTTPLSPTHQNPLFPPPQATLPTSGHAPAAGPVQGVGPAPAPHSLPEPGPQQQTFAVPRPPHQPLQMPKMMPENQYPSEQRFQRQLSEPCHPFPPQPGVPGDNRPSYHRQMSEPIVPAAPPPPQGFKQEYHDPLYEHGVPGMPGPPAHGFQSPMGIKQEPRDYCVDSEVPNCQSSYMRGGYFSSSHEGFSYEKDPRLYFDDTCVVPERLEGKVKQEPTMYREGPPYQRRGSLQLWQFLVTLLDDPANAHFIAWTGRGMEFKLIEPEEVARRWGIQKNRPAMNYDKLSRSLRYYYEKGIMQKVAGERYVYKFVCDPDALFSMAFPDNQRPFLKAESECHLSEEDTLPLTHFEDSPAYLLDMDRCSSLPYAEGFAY
Chain of ETV6 (P41212 whole entry): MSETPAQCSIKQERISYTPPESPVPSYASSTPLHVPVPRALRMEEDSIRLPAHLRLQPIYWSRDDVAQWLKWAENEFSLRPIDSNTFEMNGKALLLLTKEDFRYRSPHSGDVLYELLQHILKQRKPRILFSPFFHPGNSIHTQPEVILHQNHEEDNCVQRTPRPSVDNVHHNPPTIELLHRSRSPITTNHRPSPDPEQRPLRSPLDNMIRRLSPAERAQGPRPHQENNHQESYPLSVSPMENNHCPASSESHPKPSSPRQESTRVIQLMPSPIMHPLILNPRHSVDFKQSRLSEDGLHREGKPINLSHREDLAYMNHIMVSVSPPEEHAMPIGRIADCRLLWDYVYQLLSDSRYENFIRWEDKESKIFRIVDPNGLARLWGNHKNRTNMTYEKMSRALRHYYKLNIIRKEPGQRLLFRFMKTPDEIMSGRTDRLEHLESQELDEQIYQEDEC
Chain of ELF4 (Q99607 whole entry): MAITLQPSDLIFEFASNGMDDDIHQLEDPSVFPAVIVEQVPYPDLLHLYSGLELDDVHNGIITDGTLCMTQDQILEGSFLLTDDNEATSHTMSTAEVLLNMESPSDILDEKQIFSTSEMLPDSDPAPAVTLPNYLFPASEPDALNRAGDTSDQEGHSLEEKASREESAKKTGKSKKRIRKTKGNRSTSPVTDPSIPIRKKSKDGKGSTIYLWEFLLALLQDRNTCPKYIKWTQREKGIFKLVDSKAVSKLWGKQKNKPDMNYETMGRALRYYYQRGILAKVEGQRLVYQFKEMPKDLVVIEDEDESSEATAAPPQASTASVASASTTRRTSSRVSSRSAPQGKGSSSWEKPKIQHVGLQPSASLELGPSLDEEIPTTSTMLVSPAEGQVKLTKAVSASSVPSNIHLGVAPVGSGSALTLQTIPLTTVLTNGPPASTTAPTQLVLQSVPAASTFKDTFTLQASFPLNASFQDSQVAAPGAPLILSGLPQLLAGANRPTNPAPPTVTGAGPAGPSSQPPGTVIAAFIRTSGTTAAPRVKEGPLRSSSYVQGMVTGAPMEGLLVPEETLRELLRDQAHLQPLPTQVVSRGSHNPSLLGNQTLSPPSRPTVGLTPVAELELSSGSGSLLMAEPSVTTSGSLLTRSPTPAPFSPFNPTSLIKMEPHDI
Chain of CRX (O43186 whole entry): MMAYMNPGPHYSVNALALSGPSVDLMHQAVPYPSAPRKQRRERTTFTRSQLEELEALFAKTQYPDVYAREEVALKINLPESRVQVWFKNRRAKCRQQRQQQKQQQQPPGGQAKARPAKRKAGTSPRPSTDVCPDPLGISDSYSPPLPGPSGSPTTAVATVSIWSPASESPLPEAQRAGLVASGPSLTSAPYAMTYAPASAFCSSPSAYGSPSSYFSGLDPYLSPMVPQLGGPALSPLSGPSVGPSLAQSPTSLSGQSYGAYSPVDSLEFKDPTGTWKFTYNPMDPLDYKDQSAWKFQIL
Chain of ETV1 (P50549 whole entry): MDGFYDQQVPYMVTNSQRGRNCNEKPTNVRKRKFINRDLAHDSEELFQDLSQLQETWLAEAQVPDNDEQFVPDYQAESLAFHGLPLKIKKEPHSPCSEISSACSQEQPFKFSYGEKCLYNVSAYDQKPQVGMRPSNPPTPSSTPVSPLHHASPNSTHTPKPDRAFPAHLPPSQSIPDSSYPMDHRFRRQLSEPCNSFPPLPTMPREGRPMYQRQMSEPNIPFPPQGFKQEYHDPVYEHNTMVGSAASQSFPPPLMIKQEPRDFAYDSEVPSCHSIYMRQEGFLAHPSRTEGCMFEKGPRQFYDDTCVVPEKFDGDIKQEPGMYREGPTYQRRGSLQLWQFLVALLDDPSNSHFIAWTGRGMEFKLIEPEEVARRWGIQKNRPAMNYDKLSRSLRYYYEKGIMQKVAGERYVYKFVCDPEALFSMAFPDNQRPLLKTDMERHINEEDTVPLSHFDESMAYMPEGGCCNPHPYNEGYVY
Chain of HSF1 (Q00613 whole entry): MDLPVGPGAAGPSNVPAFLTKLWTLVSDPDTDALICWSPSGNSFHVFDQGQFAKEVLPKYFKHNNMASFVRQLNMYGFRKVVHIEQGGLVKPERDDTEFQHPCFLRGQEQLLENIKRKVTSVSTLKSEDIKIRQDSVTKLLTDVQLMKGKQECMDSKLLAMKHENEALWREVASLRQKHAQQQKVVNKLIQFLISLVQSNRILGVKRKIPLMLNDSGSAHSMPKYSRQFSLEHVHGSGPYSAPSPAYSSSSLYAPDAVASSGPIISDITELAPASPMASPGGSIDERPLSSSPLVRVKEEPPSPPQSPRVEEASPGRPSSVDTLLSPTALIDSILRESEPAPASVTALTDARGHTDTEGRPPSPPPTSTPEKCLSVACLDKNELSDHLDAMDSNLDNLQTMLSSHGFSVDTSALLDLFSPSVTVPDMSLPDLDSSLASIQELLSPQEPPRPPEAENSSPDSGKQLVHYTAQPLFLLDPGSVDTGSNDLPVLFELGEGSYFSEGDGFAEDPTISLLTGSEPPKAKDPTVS

On to CGGCTC, for which the binding signal with FEV was 1.33 fold enrichment (6-mer frequency, TF over GST control); with ETV5 it was 1.28 fold enrichment (6-mer frequency, TF over GST control); with HSF1, 1.21 fold enrichment (6-mer frequency, TF over GST control); in the test with SPIC it was 1.23 fold enrichment (6-mer frequency, TF over GST control); with ELF4, 1.35 fold enrichment (6-mer frequency, TF over GST control); with ELK4 it was 1.22 fold enrichment (6-mer frequency, TF over GST control). The binding signal with ETV2 was 1.42 fold enrichment (6-mer frequency, TF over GST control); with ELF3 it was 1.48 fold enrichment (6-mer frequency, TF over GST control); in the test with CRX, 1.26 fold enrichment (6-mer frequency, TF over GST control); in the test with ETV1 it was 1.29 fold enrichment (6-mer frequency, TF over GST control); with ERF, 1.36 fold enrichment (6-mer frequency, TF over GST control); in the test with ETV3L, 1.27 fold enrichment (6-mer frequency, TF over GST control). Also, the binding signal with ETS2 is 1.23 fold enrichment (6-mer frequency, TF over GST control); in the test with SPDEF, 1.42 fold enrichment (6-mer frequency, TF over GST control); with ETV7, 1.25 fold enrichment (6-mer frequency, TF over GST control); in the test with ELF5 it was 1.27 fold enrichment (6-mer frequency, TF over GST control); with ETV3, 1.29 fold enrichment (6-mer frequency, TF over GST control); in the test with ETV6, 1.23 fold enrichment (6-mer frequency, TF over GST control).
